From PubChem BioAssay
Pf growth 96h: Primary qHTS for delayed death inhibitors of the malarial parasite plastid, 96 hour incubation | P. falciparum luciferase reporter growth, 96 h | Potency, µM (doses to about 28.7 µM), without a hit: at the highest dose activity change, negative = inhibition, hits mostly inhibitors | 320,000 tested, 6.9% active | AID 504834, 2011; note: potency is the fitted concentration of half-maximal effect; % is set by controls: 0 for no effect and ±100 for the full control effect
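Compounds incubated with erythrocytes infected by luciferase-expressing P. falciparum (2% hematocrit, 0.05% parasitemia final) for 96 hours, 37 C in 5% CO2. Growth inhibition scored as decreased luciferase luminescence.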
HCMV inh: qHTS Assay for inhibitors of the human cytomegalovirus (HCMV) | HFF cells, HCMV-luciferase reporter, 72 h; hits give low values | activity change, negative = inhibition, % at 57.5 µM | 410,000 tested, 4.5% active | AID 1259415, 2018; in the data active = activity change below about -60%; inconclusive = no clear call, values can overlap the other calls; inactive = above about -39%; note: % is set by controls: 0 for no effect and ±100 for the full control effect
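Human foreskin fibroblasts infected with luciferase-reporter HCMV at MOI 1 PFU/cell, compounds at two doses. Luciferase measured 72 h post infection; normalized to buffer-only basal and Salinomycin (10uM) controls.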
Sm TGR block: qHTS Assay for the Inhibitors of Schistosoma Mansoni Peroxiredoxins. purified TGR, DTNB reduction, TNB absorbance 405 nm. 360,000 tested, 3% active. Potency, µM (series often up to 114 µM), for inactives: at the top dose activity change, negative = inhibition, actives largely listed as inhibitors. AID 485364, 2010; note: potency is the fitted concentration of half-maximal effect; % is set by controls: 0 for no effect and ±100 for the full control effect; nearly all actives have a fitted effect of over 60% in size
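First, TGR (20 nM dispensed) and NADPH were mixed with compound. Second, a 15 min room-temperature incubation followed. Third, further NADPH and then DTNB were added to start the reaction. Finally, TNB absorbance was monitored kinetically.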
HCV inh: qHTS Assay for Inhibitors of Hepatitis C Virus (HCV); Potency, µM (top dose mostly 41.8 µM), for the others: at the highest dose activity change, negative = inhibition, most hits filed as inhibitors; Huh7.5.1 HCVcc-Cre infection, luciferase reporter, 44 h; 340,000 tested, 3.4% active; note: potency is the fitted concentration of half-maximal effect; % is set by controls: 0 for no effect and ±100 for the full control effect
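Infectious HCVcc-Cre (~0.5 moi) was added to cells just after compound, with cells seeded 4 h earlier at 1,000 per well. Luciferase activity after 44 h culture reported infection; substrate was incubated 15 min at room temperature before reading.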
Pf growth 48h: Primary qHTS for delayed death inhibitors of the malarial parasite plastid, 48 hour incubation | P. falciparum luciferase growth in erythrocytes, 48 h | Potency, µM (doses to about 28.7 µM), without a hit: top-dose activity change, negative = inhibition, actives largely listed as inhibitors | 310,000 tested, 5.9% active | AID 504832, 2011; note: potency is the fitted concentration of half-maximal effect; % is set by controls: 0 for no effect and ±100 for the full control effect
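A one-generation exposure of luciferase-tagged malaria parasites in RPMI 1640/Albumax erythrocyte culture, 37 C and 5% CO2. Inhibition is inferred from decreased luminescence after adding detection reagent.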
SARS PLP yeast: qHTS of Yeast-based Assay for SARS-CoV PLP; AID 485353, 2010; S. cerevisiae expressing SARS-CoV PLpro, growth rescue; Potency, µM (series often up to 32.9 µM), for the others: at the top dose activity, positive = growth rescue, actives largely listed as activators; 330,000 tested, 0.19% active; calls by dose curve; note: potency is the fitted concentration of half-maximal effect; 0% is about no effect; nearly all actives have a fitted effect of over 55% in size
An asterisk follows results filed as active; ? = inconclusive; / = not tested or not shown. Rows were chosen to be rich in hits. Some 15% of all compounds tested hit in one or more screens of this group. Unless noted, calls come from the whole dose curve; as a rule, active = well fitted curve in the direction sought with a large enough effect; inconclusive = small, poorly fitted or top-dose-only effect, or another doubt; inactive = no such curve, though single readings can be large; an effect the other way counts as inactive or inconclusive.

SMILES	Pf growth 96h	HCMV inh	Sm TGR block	HCV inh	Pf growth 48h	SARS PLP yeast
CCOc1ccc(/C=N/Nc2cc(=O)n(C)c(=O)n2C)cc1	29%	-16	2%	3%	-2%	26%
CCOc1ccc(N(CC(=O)NC2CC3CCC2C3)S(=O)(=O)c2ccc(C)cc2)cc1 (stereo unspecified)	?	5	-6%	6.3µM*	?	-8%
Cc1ccc(C(=O)N2CCCC2)cc1S(=O)(=O)N1CCCCC1	-20%	-30	1%	13%	2%	-4%
Cc1cccc(Cn2c(=O)n(CCC(=O)NCc3ccc4c(c3)OCO4)c(=O)c3sccc32)c1	/	-19	3%	/	/	/
CC(C)C(=O)NNC(=O)c1c(O)c2ccccc2[nH]c1=O	?	?	-13%	6%	12µM*	3%
CCCn1cnc2c(SCc3ccccc3Cl)nc(N)nc21	/	?	/	-4%	/	/
Cc1ccn2c(CNCCCn3cccn3)c(C(=O)N3CCCCCC3)nc2c1	24%	2	-21%	17%	8%	1%
O=C(NCC(c1cccs1)N1CCOCC1)c1cc(-c2ccc(F)cc2)nc2ccccc12 (stereo unspecified)	?	20	-21%	7.1µM*	?	-2%
OC[C@@H]1CN(Cc2ccco2)C[C@H](n2cnc3c(NCc4ccc(F)cc4)ncnc32)O1	/	-69*	/	/	/	/
Cc1nn(-c2ccccc2)c(N2CCCC2)c1/C=N/NC(=O)c1cc(-c2ccccc2)nc2ccccc12	?	9	8%	?	?	0%
O=C(Nc1ccc(C(=O)N2CCCCC2)cc1)[C@H]1O[C@@H](n2ccc(=O)[nH]c2=O)[C@H](O)[C@@H]1O	/	2	/	/	/	/
Oc1cc2ccccc2nc1-c1ccccc1Cl	?	-33	0%	5%	7.4µM*	-4%
Cc1ccc(CN2CCSc3ccc(C(=O)NCc4cccnc4)cc32)cc1	40%	61	-12%	25µM*	?	-3%
O=C(Oc1ccc(OC(=O)c2ccncc2)cc1)c1ccncc1	/	-20	/	-8%	/	/
Fc1ccccc1NC(=S)Nc1cccnc1	0%	15	16µM*	-8%	8%	1%
CCN(C(=O)COC(=O)/C=C/c1ccc(OC)c(OC)c1)c1c(N)n(Cc2ccccc2)c(=O)[nH]c1=O	/	20	/	-9%	/	/
CCn1c(=O)n(-c2ccc(F)c(Cl)c2)c(=O)c2sc3ccccc3c21	/	0	-2%	/	/	/
COc1ccc(CNC(=O)c2nccnc2CO)cc1	8.3µM*	42	-21%	6%	19%	2%
Cc1ccccc1Cn1ccc(NC(=O)CCSc2nc(-c3ccco3)cc(C(F)(F)F)n2)n1	/	7	-3%	3.2µM*	-24%	-11%
COc1ccccc1NCc1cc(=O)oc2c(C)c(O)ccc12	1.9µM*	-27	0%	?	1.7µM*	2%
COc1cc(OC)cc(-c2nc3nc(C)c(CCC(=O)Nc4ccc(F)cc4F)c(C)n3n2)c1	/	9	-18%	/	/	/
O=C(N/N=C/c1ccc2c(c1)OCO2)c1cc(-c2ccncc2)nc2ccccc12	?	?	-7%	?	?	-2%
CCSc1sccc1C1C(C#N)=C(N)N(c2cccnc2)C2=C1C(=O)CCC2 (stereo unspecified)	239%	9	-22%	20%	12µM*	6%
CCOC(=O)CC(=O)Nc1cc(Cl)ccc1O	12µM*	-12	3%	23%	15%	-8%
OCCNc1cc(Cl)ncn1	25%	2	1%	14%	36%	2%
SMILES	Pf growth 96h	HCMV inh	Sm TGR block	HCV inh	Pf growth 48h	SARS PLP yeast
COc1ccc(CCC(C(O)C(F)(F)F)S(=O)c2ccccc2)cc1 (stereo unspecified)	2.1µM*	/	3%	-21%	?	-3%
FC(F)(F)c1cnc(COc2ccc(Cl)cc2Cl)c(Cl)c1	17%	-12	-1%	-5%	-7%	-5%
CCOC(=O)c1cc2c(OC)ccc(OC)c2n1CC(=O)c1ccccc1	?	-8	13%	-15%	?	8%
OCCc1ccc(O)c(-n2nc3ccccc3n2)c1	109%	?	5%	2%	88%	-4%
CS(=O)(=O)Nc1ccc(C2=NN(S(=O)(=O)c3ccc(F)cc3)C(c3ccco3)C2)cc1 (stereo unspecified)	14%	-3	14µM*	-23%	1%	4%
COc1ccc(-c2cn3c(C)c(C(=O)N4CCN(c5ccccc5F)CC4)sc3n2)cc1	?	-60*	0%	?	?	3%
O=C(NCCc1ccc(Cl)cc1)c1ccc(CS(=O)(=O)Cc2ccccc2F)o1	/	-37	-26%	/	/	/
O=Cc1ccc(C(=O)OCC(=O)NCc2ccco2)cc1	/	27	/	13%	/	3%
COc1ccc(C(=O)Nc2ccc(C3=NNC(=O)CC3C)cc2NC(=O)c2ccc(OC)cc2)cc1 (stereo unspecified)	?	8	4%	10µM*	?	-1%
CC(C)CNC(=O)c1ccccc1NC(=O)c1ccc(CSc2ccccc2)cc1	10µM*	114	-3%	?	13µM*	-35%
O=C1NC(=O)N(c2ccccc2)C(=O)/C1=C/C=C/c1ccco1	22%	-100*	10µM*	?	21%	-1%
CCCN(CCC)CCNC(=O)c1cc2c(=O)n(C)c3ccccc3c2n1C	?	11	50µM*	?	?	4%
COc1ccc(OC)c(NC(=O)CN2CCCN(Cc3ccccc3Cl)S2(=O)=O)c1	/	0	6%	/	/	/
COc1ccc(C(=O)Nc2ccc(NC(=O)c3cccs3)cc2)cc1OC	/	6	3%	/	/	/
O=C(c1cccc(C(=O)N2CCN(c3ncccn3)CC2)c1)N1CCN(c2ncccn2)CC1	?	-27	14%	10%	22%	3%
CC(C)NCCCCOc1ccc(Br)cc1Cl	27%	?	12%	10µM*	?	0%
CCc1ccc2oc(C(=O)N(Cc3ccc(N(C)C)cc3)Cc3ccco3)c(C)c2c1	/	1	3%	/	/	/
CCOc1ccc(C(=O)C2CCN(C(=O)c3ccc([N+](=O)[O-])cc3)CC2)cc1	?	?	-20%	10µM*	-1%	-7%
COc1ccc(S(=O)(=O)NCCSCc2ccco2)cc1	-14%	-14	25µM*	-9%	-16%	-3%
C=Cc1ccc(Cn2c(C(=O)O)c(CNCc3cc(OC)ccc3OC)c3ccc(C)cc32)cc1	/	-104*	3%	/	/	/
O=C(c1cccc(S(=O)(=O)N2CCCC2)c1)N1CCN(Cc2ccccc2)CC1	?	-10	-25%	-9%	?	-6%
O=C(CCN1C(=O)c2ccccc2C1=O)Nc1ccc(-c2nc3ccccc3s2)cc1	1.3µM*	129	5%	4%	40%	24%
CCOC(=O)c1c(C)[nH]c(C)c1S(=O)(=O)N1CCC(C(=O)N2CCN(c3ccc(F)cc3)CC2)CC1	/	-3	-12%	/	/	/
